Experimental findings from PMC7862700, “An all-to-all approach to the identification of sequence-specific readers for epigenetic DNA modifications on cytosine” are described below.

Chain of SPIB (Q01892 whole entry): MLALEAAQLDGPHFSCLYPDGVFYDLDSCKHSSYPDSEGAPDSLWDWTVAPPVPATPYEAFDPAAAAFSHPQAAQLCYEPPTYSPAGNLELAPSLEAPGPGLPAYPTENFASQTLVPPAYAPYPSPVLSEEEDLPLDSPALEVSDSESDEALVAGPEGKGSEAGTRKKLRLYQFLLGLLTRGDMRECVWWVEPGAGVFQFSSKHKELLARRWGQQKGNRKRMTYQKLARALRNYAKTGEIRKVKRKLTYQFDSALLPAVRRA

The first experiment has as its target SPI1 (Homo sapiens, UniProt P17947 1-270). Nature of the experiment: DAPPL (digital affinity profiling via proximity ligation, sequencing); 10 mM Tris-HCl pH 7.5, 50 mM NaCl, 1 mM DTT, 4% glycerol, room temperature, 30 min; GST-TFs on glutathione beads, 16-mer random dsDNA library, 0.1% formaldehyde crosslink after washing; high values mean tight binding. As to conditions: protein: recombinant; tags: N-terminal GST; dsDNA, one strand shown. In outline: (§1)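 Binding signal is given per hexamer as its read frequency for a factor divided by its frequency in the tag-only sample. GST-fused human transcription factors were expressed in yeast, captured on glutathione beads, barcoded with DNA and pooled with that sample, then incubated with 200 nmole of a 16-mer random double-stranded DNA library in Tris/NaCl/DTT/glycerol buffer for 30 min at room temperature. The pools were then washed, crosslinked, proximity-ligated, amplified by PCR and sequenced on an Illumina NextSeq500.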
For the sequence CGACTT, the binding signal was 1.9 fold enrichment (6-mer frequency, TF over GST control).
Still for that read-out and setting: with TTTTAG the figure was 1.15 fold enrichment (6-mer frequency, TF over GST control); with CAATGC, 1.12 fold enrichment (6-mer frequency, TF over GST control).
Take ACCCCC: the binding signal was 1.14 fold enrichment (6-mer frequency, TF over GST control).
CACCAC: the binding signal was 1.18 fold enrichment (6-mer frequency, TF over GST control).
On the same count and under the same terms, the same measure for AAATAG: 1.22 fold enrichment (6-mer frequency, TF over GST control); for ACTCCC: 1.38 fold enrichment (6-mer frequency, TF over GST control).
Still for that read-out and setting: with TACTAA the figure was 1.25 fold enrichment (6-mer frequency, TF over GST control); with AACGAC, 1.12 fold enrichment (6-mer frequency, TF over GST control).
Turning to AAGCGC, the binding signal was 1.07 fold enrichment (6-mer frequency, TF over GST control).
As for CGCTAC, the binding signal is 1.16 fold enrichment (6-mer frequency, TF over GST control).
Consider CACTGC, for which the binding signal was 1.38 fold enrichment (6-mer frequency, TF over GST control).
As to GTCCAC, the binding signal is 1.02 fold enrichment (6-mer frequency, TF over GST control).
As for ATGGAA, the binding signal is 1.18 fold enrichment (6-mer frequency, TF over GST control).
Take GATACG: the binding signal is 1.04 fold enrichment (6-mer frequency, TF over GST control).
Same read-out and setting: the same measure for CATGGT: 1.27 fold enrichment (6-mer frequency, TF over GST control).
For TATGGT, the binding signal was 1.28 fold enrichment (6-mer frequency, TF over GST control).
The same measure, in the same setting: the same measure for TCCCCA: 1.63 fold enrichment (6-mer frequency, TF over GST control); for GTTCAT: 1.18 fold enrichment (6-mer frequency, TF over GST control); for ACACAT: 1.21 fold enrichment (6-mer frequency, TF over GST control).
For CACTTG, the binding signal is 1.39 fold enrichment (6-mer frequency, TF over GST control).
As for AACACG, the binding signal is 1.17 fold enrichment (6-mer frequency, TF over GST control).
ACATCA: the binding signal is 1.13 fold enrichment (6-mer frequency, TF over GST control).
As to CAACCC, the binding signal is 1.21 fold enrichment (6-mer frequency, TF over GST control).
Turning to TTTCAA, the binding signal is 1.32 fold enrichment (6-mer frequency, TF over GST control).
On to CTGGTC, for which the binding signal is 1.13 fold enrichment (6-mer frequency, TF over GST control).
Regarding TTACCG, the binding signal was 1.17 fold enrichment (6-mer frequency, TF over GST control).
As for CTCGCC, the binding signal was 1.17 fold enrichment (6-mer frequency, TF over GST control).
Turning to TCCCGT, the binding signal was 1.43 fold enrichment (6-mer frequency, TF over GST control).
Regarding CTCGAA, the binding signal was 1.17 fold enrichment (6-mer frequency, TF over GST control).
Turning to CATGCT, the binding signal is 1.11 fold enrichment (6-mer frequency, TF over GST control).
The same measure, in the same setting: with GTCACT the figure was 1.19 fold enrichment (6-mer frequency, TF over GST control).
As for ATCTTT, the binding signal was 1.21 fold enrichment (6-mer frequency, TF over GST control).
As for TTATTC, the binding signal is 1.33 fold enrichment (6-mer frequency, TF over GST control).
On the same count and under the same terms, with TCATCA the figure was 1.1 fold enrichment (6-mer frequency, TF over GST control).
Regarding GCACTG, the binding signal was 1.14 fold enrichment (6-mer frequency, TF over GST control).
For the sequence ATGTAT, the binding signal is 1.28 fold enrichment (6-mer frequency, TF over GST control).
On the same count and under the same terms, the same measure for CCCTAA: 1.2 fold enrichment (6-mer frequency, TF over GST control); for CTCAGC: 1.23 fold enrichment (6-mer frequency, TF over GST control).

The next experiment addresses SPIB (Homo sapiens, UniProt Q01892 1-262). Described as above. The note with it: protein: recombinant; tags: N-terminal GST; dsDNA, one strand shown. An outline of the steps: as §1
Turning to CGACTT, the binding signal was 1.79 fold enrichment (6-mer frequency, TF over GST control).
On to TTTTAG, for which the binding signal is 1.3 fold enrichment (6-mer frequency, TF over GST control).
As to CAATGC, the binding signal is 1.32 fold enrichment (6-mer frequency, TF over GST control).
Turning to ACCCCC, the binding signal is 1.21 fold enrichment (6-mer frequency, TF over GST control).
Take CACCAC: the binding signal was 1.14 fold enrichment (6-mer frequency, TF over GST control).
As to AAATAG, the binding signal is 1.15 fold enrichment (6-mer frequency, TF over GST control).
Still for that read-out and setting: the same measure for ACTCCC: 1.42 fold enrichment (6-mer frequency, TF over GST control); for TACTAA: 1.23 fold enrichment (6-mer frequency, TF over GST control).
For the sequence AACGAC, the binding signal is 1.04 fold enrichment (6-mer frequency, TF over GST control).
Still for that read-out and setting: with AAGCGC the figure was 1.23 fold enrichment (6-mer frequency, TF over GST control).
In the case of CGCTAC, the binding signal was 1.13 fold enrichment (6-mer frequency, TF over GST control).
On the same count and under the same terms, the same measure for CACTGC: 1.44 fold enrichment (6-mer frequency, TF over GST control); for GTCCAC: 1.09 fold enrichment (6-mer frequency, TF over GST control); for ATGGAA: 1.19 fold enrichment (6-mer frequency, TF over GST control).
Take GATACG: the binding signal was 1.17 fold enrichment (6-mer frequency, TF over GST control).
On to CATGGT, for which the binding signal is 1.26 fold enrichment (6-mer frequency, TF over GST control).
Consider TATGGT, for which the binding signal was 1.3 fold enrichment (6-mer frequency, TF over GST control).
For TCCCCA, the binding signal is 1.16 fold enrichment (6-mer frequency, TF over GST control).
Consider GTTCAT, for which the binding signal is 1.14 fold enrichment (6-mer frequency, TF over GST control).
On the same count and under the same terms, with ACACAT the figure was 1.21 fold enrichment (6-mer frequency, TF over GST control).
Turning to CACTTG, the binding signal is 1.3 fold enrichment (6-mer frequency, TF over GST control).
With AACACG, the binding signal is 1.13 fold enrichment (6-mer frequency, TF over GST control).
As to ACATCA, the binding signal was 1.07 fold enrichment (6-mer frequency, TF over GST control).
Take CAACCC: the binding signal was 1.26 fold enrichment (6-mer frequency, TF over GST control).
For the sequence TTTCAA, the binding signal was 1.37 fold enrichment (6-mer frequency, TF over GST control).
For the sequence CTGGTC, the binding signal is 1.35 fold enrichment (6-mer frequency, TF over GST control).
Regarding TTACCG, the binding signal was 1.15 fold enrichment (6-mer frequency, TF over GST control).
With CTCGCC, the binding signal was 1.24 fold enrichment (6-mer frequency, TF over GST control).
As for TCCCGT, the binding signal is 1.3 fold enrichment (6-mer frequency, TF over GST control).
Same read-out and setting: with CTCGAA the figure was 1.12 fold enrichment (6-mer frequency, TF over GST control); with CATGCT, 1.25 fold enrichment (6-mer frequency, TF over GST control).
In the case of GTCACT, the binding signal was 1.21 fold enrichment (6-mer frequency, TF over GST control).
In the case of ATCTTT, the binding signal is 1.23 fold enrichment (6-mer frequency, TF over GST control).
Take TTATTC: the binding signal was 1.39 fold enrichment (6-mer frequency, TF over GST control).
Same read-out and setting: the same measure for TCATCA: 1.14 fold enrichment (6-mer frequency, TF over GST control).
In the case of GCACTG, the binding signal is 1.05 fold enrichment (6-mer frequency, TF over GST control).
ATGTAT: the binding signal was 1.32 fold enrichment (6-mer frequency, TF over GST control).
In the case of CCCTAA, the binding signal was 1.29 fold enrichment (6-mer frequency, TF over GST control).
In the case of CTCAGC, the binding signal was 1.35 fold enrichment (6-mer frequency, TF over GST control).

In another experiment the target is T1, ELK3 (Homo sapiens, UniProt P41970 1-407).
T1 sequence: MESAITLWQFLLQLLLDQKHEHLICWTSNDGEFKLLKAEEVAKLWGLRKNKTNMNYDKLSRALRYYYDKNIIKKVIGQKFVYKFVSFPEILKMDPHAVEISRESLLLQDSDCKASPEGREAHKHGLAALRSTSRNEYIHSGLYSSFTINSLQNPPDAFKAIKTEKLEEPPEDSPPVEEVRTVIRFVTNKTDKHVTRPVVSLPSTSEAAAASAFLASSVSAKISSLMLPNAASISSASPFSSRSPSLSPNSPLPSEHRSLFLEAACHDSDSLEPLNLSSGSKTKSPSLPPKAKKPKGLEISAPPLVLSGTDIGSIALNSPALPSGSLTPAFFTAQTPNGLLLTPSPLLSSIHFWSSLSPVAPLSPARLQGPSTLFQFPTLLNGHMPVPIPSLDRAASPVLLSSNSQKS
Described as above. As to conditions: protein: recombinant; tags: N-terminal GST; dsDNA, one strand shown. An outline of the steps: as §1
With CGACTT, the binding signal is 1.94 fold enrichment (6-mer frequency, TF over GST control).
With TTTTAG, the binding signal is 1.16 fold enrichment (6-mer frequency, TF over GST control).
Turning to CAATGC, the binding signal is 1.21 fold enrichment (6-mer frequency, TF over GST control).
As to ACCCCC, the binding signal is 1.18 fold enrichment (6-mer frequency, TF over GST control).
Still for that read-out and setting: with CACCAC the figure was 1.06 fold enrichment (6-mer frequency, TF over GST control).
For the sequence AAATAG, the binding signal is 1.08 fold enrichment (6-mer frequency, TF over GST control).
On to ACTCCC, for which the binding signal was 1.43 fold enrichment (6-mer frequency, TF over GST control).
With TACTAA, the binding signal is 1.24 fold enrichment (6-mer frequency, TF over GST control).
Consider AACGAC, for which the binding signal was 1.06 fold enrichment (6-mer frequency, TF over GST control).
Take AAGCGC: the binding signal is 1.19 fold enrichment (6-mer frequency, TF over GST control).
Consider CGCTAC, for which the binding signal is 1.28 fold enrichment (6-mer frequency, TF over GST control).
Still for that read-out and setting: with CACTGC the figure was 1.51 fold enrichment (6-mer frequency, TF over GST control); with GTCCAC, 1.04 fold enrichment (6-mer frequency, TF over GST control).
As for ATGGAA, the binding signal was 1.11 fold enrichment (6-mer frequency, TF over GST control).
On to GATACG, for which the binding signal was 1.18 fold enrichment (6-mer frequency, TF over GST control).
As for CATGGT, the binding signal was 1.3 fold enrichment (6-mer frequency, TF over GST control).
As for TATGGT, the binding signal is 1.17 fold enrichment (6-mer frequency, TF over GST control).
On the same count and under the same terms, with TCCCCA the figure was 1.34 fold enrichment (6-mer frequency, TF over GST control).
GTTCAT: the binding signal is 1.15 fold enrichment (6-mer frequency, TF over GST control).
Same read-out and setting: the same measure for ACACAT: 1.32 fold enrichment (6-mer frequency, TF over GST control).
As for CACTTG, the binding signal is 1.26 fold enrichment (6-mer frequency, TF over GST control).
Regarding AACACG, the binding signal was 1.16 fold enrichment (6-mer frequency, TF over GST control).
As to ACATCA, the binding signal is 1.11 fold enrichment (6-mer frequency, TF over GST control).
CAACCC: the binding signal was 1.21 fold enrichment (6-mer frequency, TF over GST control).
As to TTTCAA, the binding signal is 1.33 fold enrichment (6-mer frequency, TF over GST control).
With CTGGTC, the binding signal is 1.09 fold enrichment (6-mer frequency, TF over GST control).
Still for that read-out and setting: with TTACCG the figure was 1.18 fold enrichment (6-mer frequency, TF over GST control); with CTCGCC, 1.25 fold enrichment (6-mer frequency, TF over GST control).
Regarding TCCCGT, the binding signal is 1.3 fold enrichment (6-mer frequency, TF over GST control).
As for CTCGAA, the binding signal is 1.21 fold enrichment (6-mer frequency, TF over GST control).
Consider CATGCT, for which the binding signal is 1.3 fold enrichment (6-mer frequency, TF over GST control).
In the case of GTCACT, the binding signal was 1.06 fold enrichment (6-mer frequency, TF over GST control).
As to ATCTTT, the binding signal was 1.22 fold enrichment (6-mer frequency, TF over GST control).
Take TTATTC: the binding signal is 1.45 fold enrichment (6-mer frequency, TF over GST control).
The same measure, in the same setting: the same measure for TCATCA: 1.18 fold enrichment (6-mer frequency, TF over GST control).
As to GCACTG, the binding signal is 1.06 fold enrichment (6-mer frequency, TF over GST control).
As for ATGTAT, the binding signal was 1.36 fold enrichment (6-mer frequency, TF over GST control).
On to CCCTAA, for which the binding signal was 1.28 fold enrichment (6-mer frequency, TF over GST control).
Take CTCAGC: the binding signal is 1.12 fold enrichment (6-mer frequency, TF over GST control).
